Laboratory results from the supplement of paper PMC13380429.

System: Vero E6 infected with SARS-CoV-2
Assay: inhibition of SARS-CoV-2 cytopathic effect; higher = more antiviral protection, active = above 15
Settings: 48 h

Measured: inhibition of SARS-CoV-2 cytopathic effect

C[n+]1cc2c3c(ccc2c2ccc4cc5c(cc4c21)OCO5)OCO3 [sanguinarium-chloride]
inactive: 1 nM 0.27% | 8.33 nM 0.22% | 100 nM -1.52% | 833.33 nM 2.52% | 10000 nM -25.4%

NC(=O)c1cccc2cn(-c3ccc([C@@H]4CCCNC4)cc3)nc12 [niraparib]
inactive: 1 nM -0.28% | 8.33 nM 0.08% | 100 nM -1.61% | 833.33 nM 3.39% | 10000 nM 5.55%

CCCCC(CC)CCC(CC(C)C)OS(=O)(=O)O (stereo not given) [sodium-tetradecyl-sulfate]
inactive: 1 nM 3.58% | 8.33 nM 3.18% | 100 nM 2.64% | 833.33 nM 1.74% | 10000 nM 3.12%

COc1cc(C(=O)N2CCC(N3CCN(C)CC3)CC2)ccc1Nc1ncc2c(n1)N(C)c1ccccc1C(=O)N2C
inactive: 1 nM 0.64% | 8.33 nM -0.23% | 100 nM 2.57% | 833.33 nM 1.89% | 10000 nM -6.43%

COc1ccc(CN(CCN(C)C)c2ncccn2)cc1 [thonzylamine]
inactive: 1 nM 0.64% | 8.33 nM 0.52% | 100 nM 0.24% | 833.33 nM 3.55% | 10000 nM -0.17%

C[N+]1(C)CCC(OC(=O)C(O)(c2ccccc2)C2CCCC2)C1 (stereo not given) [glycopyrrolate]
inactive: 1 nM -3.43% | 8.33 nM -1.27% | 100 nM -0.55% | 833.33 nM -0.2% | 10000 nM -1.06%

O=S(=O)(O)Oc1ccc(C(c2ccc(OS(=O)(=O)O)cc2)c2ccccn2)cc1 [sodium-picosulfate]
inactive: 1 nM -1.14% | 8.33 nM -0.13% | 100 nM 0.34% | 833.33 nM 5.9% | 10000 nM -5.74%

C#C[C@]1(OC(C)=O)CC[C@H]2[C@@H]3CCC4=CC(=O)CC[C@@H]4[C@H]3CC[C@@]21C [norethindrone-acetate]
inactive: 1 nM 0.09% | 8.33 nM 0.03% | 100 nM -1.33% | 833.33 nM 0.02% | 10000 nM 1.02%

CCC(C)n1ncn(-c2ccc(N3CCN(c4ccc(OCC5COC(Cn6cncn6)(c6ccc(Cl)cc6Cl)O5)cc4)CC3)cc2)c1=O (stereo not given) [itraconazole]
inactive: 1 nM 2.52% | 8.33 nM 7.17% | 100 nM 2.54% | 833.33 nM -1.78% | 10000 nM -7.27%

O=C(O)[C@H](Cc1ccc(Nc2nccc3ccncc23)cc1)NC1=C(Br)C(=O)C12CCCCC2
inactive: 1 nM 0.12% | 8.33 nM 0.67% | 100 nM -0.71% | 833.33 nM -0.14% | 10000 nM 2.62%

CCCCCCCCCCCCCCSCC(=O)O [tetradecylthioacetic-acid]
inactive: 1 nM 0.56% | 8.33 nM 0.01% | 100 nM -2.65% | 833.33 nM -4.9% | 10000 nM 1.48%

Cc1c(Cc2ccc3ccccc3n2)c2cc(F)ccc2n1CC(=O)O
inactive: 1 nM 1.64% | 8.33 nM -0.1% | 100 nM 0.44% | 833.33 nM -1.23% | 10000 nM -2.21%

Oc1ccc2c3c1O[C@H]1c4[nH]c5c(c4C[C@@]4(O)[C@@H](C2)N(CC2CC2)CC[C@]314)C[C@@]1(O)[C@H]2Cc3ccc(O)c4c3[C@@]1(CCN2CC1CC1)[C@H]5O4 [nor-binaltorphimine]
inactive: 1 nM 1.48% | 8.33 nM 0.42% | 100 nM 2.76% | 833.33 nM 1.16% | 10000 nM -1.05%

Nc1ncn([C@H]2C[C@H](O)[C@@H](CO)O2)c(=O)n1 [decitabine]
inactive: 1 nM 3.33% | 8.33 nM 3.36% | 100 nM 4.5% | 833.33 nM -1.04% | 10000 nM -3.03%

CC(=O)c1ccc(S(=O)(=O)NC(=O)NC2CCCCC2)cc1 [acetohexamide]
inactive: 1 nM -0.51% | 8.33 nM -0.35% | 100 nM -0.58% | 833.33 nM 0.37% | 10000 nM -0.22%

C[C@H](Nc1cc(NS(=O)(=O)N2CCC2)nc(SCc2cccc(F)c2F)n1)[C@@H](O)CO
inactive: 1 nM 3.09% | 8.33 nM 1.5% | 100 nM 0.2% | 833.33 nM 0.91% | 10000 nM 2.14%

CCOP(=S)(OCC)Oc1nc(Cl)c(Cl)cc1Cl [chlorpyrifos]
inactive: 1 nM 0.53% | 8.33 nM 2.45% | 100 nM -0.67% | 833.33 nM 0.54% | 10000 nM -4.79%
